Assay [1] concerns the target Lysosomal acid glucosylceramidase (Homo sapiens) (UniProt P04062). The experiment in a line: Glucocerebrosidase-p2 (AID 348; in the data active = potency below about 10 µM; also: potency is read from the fitted curve at half-maximal effect). Particulars: purified GBA, blue fluorogenic substrate, 40 min. In short, it runs like this: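 Normal human glucocerebrosidase (0.2 nM) with blue fluorogenic substrate (80 uM final) in citrate/phosphate pH 5.9 with 10mM sodium taurocholate, 0.01% tween-20; 40 min RT, NaOH/glycine stop; fluorescence Ex 365/Em 440; AC50 from a titration from 0.6 nM upwards.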

The target in assay [2] is Cytochrome P450 1A2 (Homo sapiens) (UniProt P05177). The experiment in a line: p450-cyp1a2 (AID 410; calls by dose curve; also: potency is read from the fitted curve at half-maximal effect;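 as to activity change, negative = inhibition: -100% = full effect of reference inhibitor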). Particulars: recombinant CYP1A2, luciferin-ME demethylation, luminescence; series mostly up to 11.4 µM. In short, it runs like this:
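20nM CYP1A2, 100uM Luciferin-ME (=Km), 100mM KPO4; cpd 10 min RT; +NADPH regen, 60 min RT; stop/detect 20 min; luminescence. Normalized to furafylline 57 uM = full inhibition.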

Assay [3] addresses Glucocorticoid receptor (Homo sapiens) (UniProt P04150). Put plainly: GR-GFP Redistribution (AID 450;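 active = compounds whose dose series gives a full or clear partial fitted curve of increased nuclear translocation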; also: potency is read from the fitted curve at half-maximal effect). The following applies: U2OS GR-GFP nuclear translocation, laser cytometry, 2 h.
Assay [4] shares this target. The experiment in a line: GR-EFC Redistribution (AID 451; calls by dose curve; also: potency is read from the fitted curve at half-maximal effect). Particulars: CHO-K1 GR-EFC translocation, beta-gal luminescence, 2 h. An outline of the steps:
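CHO-K1 cells expressing nuclear EA and GR-ED fragments of b-gal; compounds titrated up to 46 uM final, 2 h at 37 C. GR nuclear translocation read as complemented b-gal luminescence after 1 h RT detection.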

Assay [5] concerns the target Mitogen-activated protein kinase 10 (Mus musculus) (UniProt Q61831). The experiment in a line: JNK3 AlphaScreen Assay (AID 530).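 Also: kinase came from lysate of stimulated human HepG2 cells; signal reports phosphorylation of biotinylated GST-cJun 1-79 at Ser73 with 10 µM ATP; % is scaled to controls: 0 for no effect and ±100 for the full control effect.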 The following applies: JNK3 lysate, c-Jun phosphorylation; series mostly up to 11.4 µM. An outline of the steps:
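HepG2 lysate (IL-1b/TNFa pre-activated) + biotin-GST-cJun 1-79 + anti-pSer73 cJun; cpd titration, 15 min RT; ATP 10 uM start; Tris pH 7.6, MgCl2, DTT, vanadate; beads in EDTA buffer; AlphaScreen.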
Background: Bead proximity is the source of the signal in Alpha formats.

Assay [6] has as its target 3',5'-cyclic-AMP phosphodiesterase 4B (Homo sapiens) (UniProt Q07343). The experiment in a line: qHTS Assay for Inhibitors of PDE-IV (AID 607; active = well fitted activation curve with a large enough effect in the main read-out, with a control signal flat, not every such curve was filed as active; also: % of control where 0% means no effect). The following applies: HEK293 ACTOne CNG channel cells, membrane potential fluorescence; series mostly up to 22.9 µM. In short, it runs like this:
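Cell-based read-out of cAMP via a modified cyclic nucleotide-gated channel and membrane potential dye (535/590 nm) in HEK293 cells expressing PDE4 endogenously. Compounds tested up to 22.9 uM final; 100 uM RO 20-1724 reference.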
(In general: In qHTS, concentration-response curves come from the screen itself.)

In assay [7] the target is Cytochrome P450 2C9 (Homo sapiens) (UniProt P11712). Put plainly: qHTS Assay for Inhibitors and Substrates of Cytochrome P450 2C9 (AID 883; active = well fitted curve in the direction sought with a large enough effect; an effect the other way counts as inactive or inconclusive; also: nearly all actives have a fitted effect of over 60% in size; also: potency is read from the fitted curve at half-maximal effect; as to activity change, negative = inhibition: % is scaled to controls: 0 for no effect and ±100 for the full control effect). Particulars: recombinant CYP2C9, luciferin-H luminescence, 60 min; series mostly up to 11.4 µM. In short, it runs like this:
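Signal: luciferase luminescence reporting luciferin produced by CYP2C9. Conditions: 10nM enzyme, Luciferin-H 100uM at KM, 25mM KPO4, 37C, 60 min NADPH-driven reaction. Reference: 57uM sulphaphenazole as 100% inhibition.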

The nature of assay [8]: Stat Signaling Pathway (AID 446).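 Also: ME-180 cervical cancer cells given 40 pM IL-6 alongside compound; SIE-controlled beta-lactamase reporter measured as 460/530 nm FRET emission ratio; % is scaled to controls: 0 for no effect and ±100 for the full control effect.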 Particulars: ME-180 SIE beta-lactamase reporter, IL-6 stimulated, 5 h; at 7.69 µM (top of the series) unless noted. An outline of the steps: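 FRET read-out (405 nm excitation, 460/530 nm emission) of a beta-lactamase reporter under a STAT-inducible element in ME-180 cervical carcinoma cells. Cells with compound receive 40 pM IL-6 for 5 h. Values are normalised to AC90 stimulation and AC90 JAK-inhibitor controls.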

The target of assay [9] is Cytochrome P450 3A4 (Homo sapiens) (UniProt P08684). The experiment in a line: qHTS Assay for Activators of Cytochrome P450 3A4 (AID 885; active = well fitted curve in the direction sought with a large enough effect; an effect the other way counts as inactive or inconclusive; also: nearly all actives have a fitted effect of over 65% in size). Particulars: recombinant CYP3A4, Luciferin-PPXE luminescence, 60 min; series mostly up to 11.4 µM. An outline of the steps:
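Luminescent readout of luciferin formed from 25 uM Luciferin-PPXE (KM level) by 20 nM CYP3A4 in 200 mM KPO4, with 60 min NADPH-driven reaction at room temperature after 10 min compound exposure. Ketoconazole (57 uM) defined 100% inhibition.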

The target of assay [10] is Cytochrome P450 2C19 (Homo sapiens) (UniProt P33261). The experiment in a line: qHTS Assay for Inhibitors and Substrates of Cytochrome P450 2C19 (AID 899; active = well fitted curve in the direction sought with a large enough effect; an effect the other way counts as inactive or inconclusive; also: nearly all actives have a fitted effect of over 60% in size; also: potency is read from the fitted curve at half-maximal effect). The following applies: recombinant CYP2C19, luciferin-H EGE luminescence; series mostly up to 11.4 µM. In short, it runs like this: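 Signal comes from luciferase acting on luciferin released by CYP2C19-mediated hydroxylation of Luciferin-H EGE, 10uM (KM). Assay mix: 5nM enzyme, 50mM KPO4; 60 min at 37C with NADPH regeneration. Data normalized against 57uM ketoconazole.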
Sequence of Cytochrome P450 2C19 (Homo sapiens) (P33261 whole entry, looked up): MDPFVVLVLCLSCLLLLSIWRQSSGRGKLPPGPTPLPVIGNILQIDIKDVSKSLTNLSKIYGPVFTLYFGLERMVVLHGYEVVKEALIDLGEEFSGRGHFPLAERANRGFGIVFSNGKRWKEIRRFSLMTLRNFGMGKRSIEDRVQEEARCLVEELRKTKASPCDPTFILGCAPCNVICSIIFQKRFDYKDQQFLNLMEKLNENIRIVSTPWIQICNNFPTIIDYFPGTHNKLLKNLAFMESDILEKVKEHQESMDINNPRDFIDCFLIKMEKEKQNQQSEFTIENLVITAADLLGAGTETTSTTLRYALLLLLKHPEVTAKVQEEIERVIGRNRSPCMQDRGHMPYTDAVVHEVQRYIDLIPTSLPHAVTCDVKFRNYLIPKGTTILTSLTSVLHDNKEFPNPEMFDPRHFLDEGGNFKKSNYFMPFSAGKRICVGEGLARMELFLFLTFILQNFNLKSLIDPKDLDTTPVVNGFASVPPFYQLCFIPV

Assay [11] can be described thus: qHTS Assay for Identification of Small Molecule Agonists for Hypoxia Response Element Signaling Pathway (AID 914; active = well fitted activation curve with a large enough effect in the signal ratio, with a control signal flat, not every such curve was filed as active; the % refers to the signal ratio; also: % of control where 0% means no effect). The following applies: ME-180 (cervical carcinoma) HRE-bla reporter, beta-lactamase ratio, CoCl2, 17 h; activation: hits give high values. In short, it runs like this:
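Cells were plated overnight, pin-dosed with compound in a titration series, co-stimulated with EC50 CoCl2 and incubated 17 hours at 37 degrees Celsius. CCF4 substrate was then loaded, and AC50 values came from the 460nm/530nm ratio.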

Assay [12] in a line: NFAT Signaling Pathway (AID 444).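 Also: carbachol stimulus at about its EC50 of 1 µM final; % is scaled to controls: 0 for no effect and ±100 for the full control effect.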 Particulars: Jurkat NFAT-bla M1, carbachol, beta-lactamase ratio, 5 h; at 7.69 µM (top of the series) unless noted. In short, it runs like this:
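Jurkat cells with NFAT-driven β-lactamase reporter and co-expressed M1 receptor, stimulated with carbachol (final 1 uM, ~EC50), compound titration, 5 h at 37 °C. CCF4 loaded 1 h at RT; 460/530 nm ratio gave %activity and AC50.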

A number with no mark means an inactive call. Records with an inconclusive call do not appear. Active and inactive are the calls of the source. Unless noted, calls follow the shape of the dose curve; as a rule, active = well fitted curve in either direction with a large enough effect (not every such curve was filed as active); inconclusive = small, poorly fitted or top-dose-only effect, or another doubt; inactive = flat fitted curve, though single readings scatter.

Sequence of Lysosomal acid glucosylceramidase (Homo sapiens) (P04062 whole entry, looked up): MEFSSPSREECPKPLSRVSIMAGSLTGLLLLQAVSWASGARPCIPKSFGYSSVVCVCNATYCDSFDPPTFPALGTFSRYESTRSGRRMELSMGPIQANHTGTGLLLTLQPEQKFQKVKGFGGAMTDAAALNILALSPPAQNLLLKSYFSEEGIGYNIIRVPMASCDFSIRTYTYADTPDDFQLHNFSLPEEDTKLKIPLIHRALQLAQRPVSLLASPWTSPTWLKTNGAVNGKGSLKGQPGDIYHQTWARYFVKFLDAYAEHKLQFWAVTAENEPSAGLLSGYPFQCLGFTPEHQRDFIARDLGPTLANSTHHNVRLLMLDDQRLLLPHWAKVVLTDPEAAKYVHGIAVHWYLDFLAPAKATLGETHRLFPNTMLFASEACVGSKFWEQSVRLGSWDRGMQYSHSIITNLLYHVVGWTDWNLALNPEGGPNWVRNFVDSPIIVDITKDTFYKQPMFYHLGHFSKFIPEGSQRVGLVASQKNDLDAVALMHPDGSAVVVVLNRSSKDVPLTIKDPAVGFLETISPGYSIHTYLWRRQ
Sequence of 3',5'-cyclic-AMP phosphodiesterase 4B (Homo sapiens) (Q07343 whole entry, looked up): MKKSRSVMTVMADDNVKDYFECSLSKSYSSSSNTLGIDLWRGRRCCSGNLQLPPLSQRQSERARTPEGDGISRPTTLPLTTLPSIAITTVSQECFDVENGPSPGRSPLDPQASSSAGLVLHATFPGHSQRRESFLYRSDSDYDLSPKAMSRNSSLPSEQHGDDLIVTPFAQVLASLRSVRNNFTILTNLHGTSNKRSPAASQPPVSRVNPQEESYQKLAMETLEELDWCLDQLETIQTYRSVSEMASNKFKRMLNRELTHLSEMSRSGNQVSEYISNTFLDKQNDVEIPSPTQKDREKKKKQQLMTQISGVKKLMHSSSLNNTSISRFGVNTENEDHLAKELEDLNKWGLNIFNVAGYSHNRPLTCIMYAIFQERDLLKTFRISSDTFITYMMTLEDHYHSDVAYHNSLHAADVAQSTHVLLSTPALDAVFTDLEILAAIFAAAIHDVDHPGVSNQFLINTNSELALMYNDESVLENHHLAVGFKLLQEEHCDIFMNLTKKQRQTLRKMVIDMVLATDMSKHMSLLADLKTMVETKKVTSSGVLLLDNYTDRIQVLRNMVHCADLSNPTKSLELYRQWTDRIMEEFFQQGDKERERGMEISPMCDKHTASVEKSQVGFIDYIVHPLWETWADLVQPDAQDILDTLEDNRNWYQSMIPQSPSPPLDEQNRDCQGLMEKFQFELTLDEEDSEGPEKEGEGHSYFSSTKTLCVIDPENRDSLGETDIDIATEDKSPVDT
Sequence of Cytochrome P450 3A4 (Homo sapiens) (P08684 whole entry, looked up): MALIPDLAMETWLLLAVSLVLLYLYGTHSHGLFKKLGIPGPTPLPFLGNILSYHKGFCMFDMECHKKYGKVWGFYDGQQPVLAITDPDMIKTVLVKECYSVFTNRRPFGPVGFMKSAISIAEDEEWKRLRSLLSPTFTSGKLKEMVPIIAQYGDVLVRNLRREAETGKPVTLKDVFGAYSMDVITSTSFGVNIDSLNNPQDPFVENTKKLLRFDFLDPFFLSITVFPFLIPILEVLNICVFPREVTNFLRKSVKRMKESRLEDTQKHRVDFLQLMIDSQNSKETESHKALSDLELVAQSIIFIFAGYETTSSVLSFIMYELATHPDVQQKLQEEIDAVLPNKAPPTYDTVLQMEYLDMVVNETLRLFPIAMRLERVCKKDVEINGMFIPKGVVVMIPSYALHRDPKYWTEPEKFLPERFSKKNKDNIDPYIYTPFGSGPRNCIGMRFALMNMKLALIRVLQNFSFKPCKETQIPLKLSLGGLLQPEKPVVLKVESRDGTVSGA
Sequence of Cytochrome P450 1A2 (Homo sapiens) (P05177 whole entry, looked up): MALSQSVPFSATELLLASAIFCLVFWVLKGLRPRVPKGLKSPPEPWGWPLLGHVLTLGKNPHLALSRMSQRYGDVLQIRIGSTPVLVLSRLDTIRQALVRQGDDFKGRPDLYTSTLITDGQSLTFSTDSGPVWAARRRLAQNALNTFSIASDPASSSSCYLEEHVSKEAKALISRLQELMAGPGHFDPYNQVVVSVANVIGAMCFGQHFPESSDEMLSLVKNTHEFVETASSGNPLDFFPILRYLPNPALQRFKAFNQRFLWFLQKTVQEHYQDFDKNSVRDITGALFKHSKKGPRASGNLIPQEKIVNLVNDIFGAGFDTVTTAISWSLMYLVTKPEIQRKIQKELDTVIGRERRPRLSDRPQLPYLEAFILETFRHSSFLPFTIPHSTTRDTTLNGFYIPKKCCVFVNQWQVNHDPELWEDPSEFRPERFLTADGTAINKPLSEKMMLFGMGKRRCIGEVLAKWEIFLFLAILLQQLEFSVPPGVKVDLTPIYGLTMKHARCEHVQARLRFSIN
Sequence of Glucocorticoid receptor (Homo sapiens) (P04150 whole entry, looked up): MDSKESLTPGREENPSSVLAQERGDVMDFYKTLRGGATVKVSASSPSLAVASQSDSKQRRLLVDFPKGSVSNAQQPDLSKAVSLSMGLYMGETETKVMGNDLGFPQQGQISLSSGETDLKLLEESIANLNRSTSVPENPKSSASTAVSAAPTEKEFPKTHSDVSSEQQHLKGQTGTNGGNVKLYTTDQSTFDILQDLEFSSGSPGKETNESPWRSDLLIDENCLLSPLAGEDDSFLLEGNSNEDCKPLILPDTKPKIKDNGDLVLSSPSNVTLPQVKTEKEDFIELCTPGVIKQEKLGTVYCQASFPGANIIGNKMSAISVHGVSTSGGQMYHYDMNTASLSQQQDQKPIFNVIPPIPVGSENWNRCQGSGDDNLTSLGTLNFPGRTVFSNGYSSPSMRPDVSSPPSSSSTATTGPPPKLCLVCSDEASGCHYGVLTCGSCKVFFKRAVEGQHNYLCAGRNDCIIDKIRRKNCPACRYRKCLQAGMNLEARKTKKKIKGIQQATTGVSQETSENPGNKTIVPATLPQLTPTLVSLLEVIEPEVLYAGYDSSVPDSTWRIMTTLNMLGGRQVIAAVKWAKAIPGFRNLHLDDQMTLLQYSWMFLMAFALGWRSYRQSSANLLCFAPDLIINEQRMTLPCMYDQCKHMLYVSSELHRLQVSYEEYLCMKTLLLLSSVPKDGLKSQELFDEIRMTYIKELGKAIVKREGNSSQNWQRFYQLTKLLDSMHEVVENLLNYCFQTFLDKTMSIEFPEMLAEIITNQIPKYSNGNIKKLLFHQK
Sequence of Cytochrome P450 2C9 (Homo sapiens) (P11712 whole entry, looked up): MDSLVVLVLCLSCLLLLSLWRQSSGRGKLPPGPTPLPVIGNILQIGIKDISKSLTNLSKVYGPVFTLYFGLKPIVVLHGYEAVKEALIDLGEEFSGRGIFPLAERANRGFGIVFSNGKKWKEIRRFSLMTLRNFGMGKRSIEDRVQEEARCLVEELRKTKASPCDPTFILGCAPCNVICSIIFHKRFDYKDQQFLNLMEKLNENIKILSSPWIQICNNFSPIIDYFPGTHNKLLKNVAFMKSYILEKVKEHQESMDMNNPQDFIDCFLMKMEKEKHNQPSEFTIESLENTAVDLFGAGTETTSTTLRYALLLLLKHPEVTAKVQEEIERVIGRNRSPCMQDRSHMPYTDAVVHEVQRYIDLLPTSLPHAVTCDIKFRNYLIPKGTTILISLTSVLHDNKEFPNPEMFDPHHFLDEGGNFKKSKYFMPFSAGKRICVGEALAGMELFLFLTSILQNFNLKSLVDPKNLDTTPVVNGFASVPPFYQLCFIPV

For the molecule `FC(F)(F)c1cccc(-c2nc3nc(Cl)c(Cl)nc3[nH]2)c1`, the Potency in [1] is greater than 11.4 µM; in [2], 0.398 µM (active); in assay [3], greater than 46 µM; in [4], greater than 9.22 µM; in assay [7], 3.98 µM (active). Moreover, the Potency entry in [5] and in assay [6] was “inactive” in each case.

`COc1ccc(-c2csc3c2[N+]2=CCC=C2C3=O)cc1`: the Potency in assay [1] is greater than 11.4 µM; in [2] it was 0.501 µM (active); in assay [3], greater than 46 µM; in assay [4], greater than 9.22 µM; in [10], 3.98 µM (active). The activity, negative = inhibition in [8] is -14.9%. The Potency result in assay [5], in assay [6] and in assay [9] was “inactive” each time. Also, the activation in assay [11] is 4.84%.

Turning to `CN(C)CCCN1c2ccc(O)cc2Sc2ccc(Cl)cc21`, the Potency was 9.49 µM (active) in assay [1], 0.631 µM (active) in [2], greater than 46 µM in assay [3] and greater than 9.22 µM in [4]. In assay [8], the activity, negative = inhibition is 18.9%. Besides, the Potency result in [5] and in assay [6] was “inactive” in each case.

Regarding `Cc1c(S(=O)(=O)O)ccc(N=Nc2c(O)c(C(=O)O)cc3ccccc23)c1Cl`, the Potency is greater than 11.4 µM in assay [1], 5.01 µM (active) in assay [2], greater than 46 µM in assay [3] and greater than 9.22 µM in [4]. Further, the activity change, negative = inhibition in assay [12] was -10.7%. Moreover, the activity, negative = inhibition in [8] is -10.2%. Besides, the Potency result in assay [5] and in [6] was “inactive” in each case. The activation in [11] was -17.8%.

Take `Nc1ncnc2c([C@@H]3O[C@@H](CO)[C@H](O)[C@@H]3O)nsc12`: the Potency is greater than 11.4 µM in [1], greater than 46 µM in assay [3] and greater than 9.22 µM in assay [4]. Besides, the activity change, negative = inhibition in assay [2] was -16.8% [at 2.29 µM]. Also, the Potency entry in [5] and in [6] was “inactive” in each case.

Regarding `CC(=O)Nc1ccc(Cc2ccc3[nH]c(=O)cc(C)c3c2)cc1`, the figures for the Potency in [1], in assay [3] and in [4] were greater than 11.4 µM, greater than 46 µM and greater than 9.22 µM, respectively. Moreover, the Potency result in assay [2], in assay [5] and in assay [6] was “inactive” throughout. Besides, in assay [8], the activity, negative = inhibition is -9.78%.

Take `C[C@H]1CC(C)(C)C[C@@](OCCN2CCCCC2)(c2ccccc2)C1`: the Potency in assay [1] was greater than 11.4 µM; in assay [3], greater than 46 µM; in [4] it was greater than 9.22 µM. Moreover, the Potency result in assay [2], in assay [5] and in assay [9] was “inactive” throughout. Also, the activity, negative = inhibition in [8] is 7.87%.

`Cc1ccc(-c2nc(-c3nccc4ccccc34)oc2-c2ccccc2)cc1`: the Potency is greater than 11.4 µM in assay [1], 2.51 µM (active) in [2], greater than 46 µM in assay [3] and greater than 9.22 µM in assay [4]. Also, in assay [8], the activity, negative = inhibition is 24.1%. Besides, the Potency entry in assay [5], in [6] and in [9] was “inactive” each time.

As for `O=C(O)CC12C[C@H]3C[C@@H](CC(O)(C3)C1)C2`, the Potency in assay [1] was greater than 11.4 µM; in assay [3], greater than 46 µM; in [4], greater than 9.22 µM. The Potency result in [2] and in [6] was “inactive” in each case. Besides, in [12], the activity change, negative = inhibition was -2.52%. In addition, the activity, negative = inhibition in [8] is -1.43%.

Take `CCC1=C(C[C@H]2NCCc3ccccc32)C[C@@H]2c3cc(OC)c(OC)cc3CCN2C1`: the Potency in [1] was greater than 11.4 µM; in [3], greater than 46 µM; in assay [4], greater than 9.22 µM. For the same molecule, the Potency entry in assay [2], in [5] and in [6] was “inactive” in each case. Further, the activity, negative = inhibition in assay [8] is -23.5%.

For `O=C1c2ccccc2C(O)(O)[C@@]1(O)[C@]1(O)C(=O)c2ccccc2C1(O)O`, the Potency in assay [1] was greater than 11.4 µM; in assay [3] it was greater than 46 µM; in [4] it was greater than 9.22 µM. Further, the activity change, negative = inhibition in assay [2] was -7.5% [at 2.29 µM]; in assay [12], -0.902%. The Potency entry in [5], in [6], in assay [7] and in assay [10] was “inactive” in each case.

For `COc1ccc(C(=O)[C@H](Br)[C@H](Br)C(=O)O)cc1`, the Potency was greater than 11.4 µM in [1], 3.98 µM (active) in [2], greater than 46 µM in [3] and greater than 9.22 µM in assay [4]. The Potency entry in assay [5] and in [6] was “inactive” in each case.

For the molecule `Cc1cccc(CNc2nc(-c3cccnc3)nc3ccccc23)c1`, the Potency in assay [1] is greater than 11.4 µM; in assay [2], 0.631 µM (active); in assay [3], greater than 46 µM; in [4], greater than 46 µM. Moreover, the Potency entry in assay [5] and in [9] was “inactive” throughout.

`Cc1cc(Cl)ccc1OCC(=O)Nc1nc(N)nc(N)n1`: the Potency in [1] was greater than 11.4 µM; in assay [3], greater than 46 µM; in [4] it was greater than 9.22 µM. Further, the activity change, negative = inhibition in assay [12] was 1.27%. The activity, negative = inhibition in assay [8] is -6.25%. Further, the Potency result in assay [5] and in assay [6] was “inactive” throughout.

With `COc1ccc(Oc2ncc3nc(-c4ccccc4)c(=O)n(CCC#N)c3n2)cc1`, the Potency in assay [1] is greater than 11.4 µM; in assay [3], greater than 9.22 µM; in assay [4] it was greater than 46 µM. Besides, the activity change, negative = inhibition in assay [12] is -6.24%. For the same molecule, the activity, negative = inhibition in [8] was -6.05%. For the same molecule, the Potency entry in assay [5] and in [6] was “inactive” in each case.

Consider `C(=Nc1ccc2c(c1)Cc1ccccc1-2)c1ccccn1`, for which the Potency in assay [1] was greater than 11.4 µM; in [3], greater than 46 µM; in assay [4] it was greater than 9.22 µM. The activity change, negative = inhibition in assay [12] was 1.45%. Moreover, the activity, negative = inhibition in assay [8] is 0.131%. Also, the Potency result in assay [5] and in assay [6] was “inactive” in each case.

For the molecule `O=C(O)c1c(-c2nccc3ccccc23)[nH]c(-c2ccccc2)c1S(=O)(=O)O`, the Potency was greater than 11.4 µM in assay [1], greater than 46 µM in assay [3] and greater than 9.22 µM in assay [4]. Further, the activity change, negative = inhibition in assay [12] is 12%. Also, the activity, negative = inhibition in assay [8] was -1.38%. In addition, the Potency entry in [5] and in assay [6] was “inactive” each time.

Turning to `C[C@H](CCC(=O)NN)[C@@H]1CC[C@@H]2[C@H]3CC[C@H]4C[C@@H](O)CC[C@@]4(C)[C@@H]3CC[C@]21C`, the Potency in [1] is greater than 11.4 µM; in [3], greater than 46 µM; in assay [4], greater than 9.22 µM. The activity change, negative = inhibition in assay [12] is 17%. Further, in assay [8], the activity, negative = inhibition was -5.92%. In addition, the Potency entry in assay [5] and in [6] was “inactive” in each case.

In the case of `O=C(O)C1C(C(=O)O)C(C(=O)O)C1C(=O)O` (stereo not drawn), the Potency in assay [1] is greater than 11.4 µM; in [3], greater than 46 µM; in assay [4], greater than 9.22 µM. In assay [12], the activity change, negative = inhibition was -1.31%. The activity, negative = inhibition in assay [8] was 0.791%. Also, the Potency result in [5] and in [6] was “inactive” each time.

Values taken from PubChem BioAssay (NCATS).
